Hedgehog inh = blocks Sonic Hedgehog signaling | Shh-LIGHT2 Gli-luciferase reporter, 30 h | inhibition, % (test concentration not listed) | hit rate 2.1% among 22,000 | AID 2313;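 active = mean inhibition across valid replicates above about 65%, limit read from the data; inconclusive = mean under the limit, yet half or more replicates past it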;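 also: pathway switched on by Shh-conditioned medium diluted 1 in 25 in low serum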
PD-1 reverse act = activators reversing PD-1 mediated T-cell inhibition | primary human CD4 T cells, PD-L1 beads, CellTiter-Glo 96 h | activation, % (no concentration beside the values) | 29,000 tested, under 10 active | AID 2316; call rule not given here;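 also: 0% = median vehicle wells and 100% = positive control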
MITF inhib = inhibitors of MITF. TRPM1 promoter luciferase, luminescence, 24 h. hit rate 0.28% among 37,000. AID 2240. inhibition, % (test concentration not listed); in the data active = inhibition above about 85%; inconclusive = no clear call, values can overlap the other calls; inactive = below about 68%;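 also: human melanocyte line stably carrying TRPM1 promoter luciferase reporter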
NOMO-1 viab = STK33 inhibitor candidate reducing NOMO-1 cell viability; hit rate 7.5% among 37,000; NOMO-1 AML viability, CellTiter-Glo luminescence, 72 h; inhibition, % (test concentration not listed); in the data active = inhibition above about 80%; inconclusive = no clear call, values can overlap the other calls
* = called active by the depositor; ? = inconclusive; / = no result shown. An excerpt weighted towards active compounds, which were near 7.8% of everything screened.

SMILES	Hedgehog inh	PD-1 reverse act	MITF inhib	NOMO-1 viab
CCOc1ccc(C)cc1S(=O)(=O)NCC1CCCO1 (configuration not stated)	/	/	-10	12
COC(=O)C(CC(C)C)NS(=O)(=O)c1ccc(-c2nnc(SC)n2C)s1 (configuration not stated)	3	0	8	119*
CCOc1cccc2c(C)nc(Nc3nc4c(c(=O)[nH]3)CCCC4)nc12	/	/	37	121*
CC(C)NC(=O)Nc1cccc2c1O[C@H](CN(C)Cc1ccc(C(=O)Nc3ccccc3N)cc1)[C@H](C)CN([C@H](C)CO)C2=O	/	-2	3	119*
COc1ccc(CN2C(=O)c3cccc4cccc(c34)C2=O)cc1S(=O)(=O)N1CCCCC1	/	/	52	59
Cc1ccc(S(=O)(=O)N(C)C[C@@H]2Oc3ccc(NC(=O)Nc4ccc5c(c4)OCO5)cc3CC(=O)N([C@H](C)CO)C[C@@H]2C)cc1	-21	0	36	102*
C[C@H]1C[C@@H]2[C@H]([C@@H](O)C[C@@]3(C)[C@H]2CC[C@]3(O)C(=O)CO)[C@@]2(C)C=CC(=O)C=C12	70*	/	-32	-15
C[C@@H]1CN([C@@H](C)CO)C(=O)c2cc(N(C)C)ccc2O[C@H]1CN(C)Cc1ccc(C(=O)Nc2ccccc2N)cc1	/	-4	45	110*
COc1ccc(NC(=O)Nc2ccc3c(c2)CC(=O)N([C@@H](C)CO)C[C@H](C)[C@H](CN(C)Cc2ccc(-c4ccccc4)cc2)O3)cc1	22	-2	24	128*
Cc1cccc(NC(=O)C(C)NS(=O)(=O)c2ccccc2)c1 (configuration not stated)	/	-2	12	-1
CCOC(=O)c1ccc(NC(=O)Cn2c(=O)oc3ccccc32)cc1	/	1	3	-5
C[C@H]1CN([C@@H](C)CO)C(=O)c2cccc(NC(=O)CCCCCC(=O)Nc3ccccc3N)c2O[C@@H]1CN(C)S(=O)(=O)c1ccccc1	/	0	-4	60
COc1ccccc1NC(=O)CSc1nnc(-c2ccc(Cl)cc2)o1	/	/	-74	21
C[C@@H]1CN([C@H](C)CO)C(=O)Cc2cc(NC(=O)Nc3ccc(F)cc3)ccc2O[C@@H]1CN(C)Cc1ccc(-c2ccccc2)cc1	36	-4	6	50
COc1cccc(CN2CCN(C(=O)c3cccs3)CC2)c1	/	0	-3	2
Cc1ccc(S(=O)(=O)N(C)C[C@H]2Oc3c(NC(=O)Nc4ccc(F)cc4)cccc3C(=O)N([C@@H](C)CO)C[C@@H]2C)cc1	6	2	-16	35
C[C@@H]1CN([C@@H](C)CO)C(=O)c2cc(NC(=O)Nc3ccc4c(c3)OCO4)ccc2O[C@H]1CN(C)Cc1ccc(C(F)(F)F)cc1	/	0	15	93*
CCCC(O)/C(=C/C1=C(C(=O)CC(CC(=O)O)OC(N)=O)C(=O)c2cccc(O)c2C1=O)CC(C(=O)O)[N+](C)(C)C (configuration not stated)	44	-16	12	108*
C[C@H]1CN([C@@H](C)CO)C(=O)Cc2cc(NC(=O)Nc3ccccc3)ccc2O[C@H]1CN(C)S(=O)(=O)c1ccc(Cl)cc1	11	-1	30	113*
COc1ccc(C2CC(=O)c3c(O)cc(O[C@@H]4O[C@H](CO[C@@H]5O[C@@H](C)[C@H](O)[C@@H](O)[C@H]5O)[C@@H](O)[C@H](O)[C@H]4O)cc3O2)cc1 (some centres not stated)	-30	1	-10	12
C[C@@H]1CN([C@@H](C)CO)C(=O)c2cccc(NC(=O)Nc3ccc4c(c3)OCO4)c2O[C@H]1CN(C)Cc1ccccc1	15	-7	35	107*
CCN(CCC#N)C(=S)Nc1cc(C(F)(F)F)cc(C(F)(F)F)c1	12	0	-16	7
Cc1noc(C)c1S(=O)(=O)Nc1ccc2c(c1)C(=O)N([C@@H](C)CO)C[C@@H](C)[C@@H](CN(C)Cc1ccc(Oc3ccccc3)cc1)O2	29	-1	17	102*
C[C@@H]1CN([C@H](C)CO)C(=O)c2cccc(NC(=O)C3CC3)c2O[C@@H]1CN(C)Cc1ccc(C(F)(F)F)cc1	-35	1	-3	-1
C[C@H]1CN([C@@H](C)CO)C(=O)c2cccc(NC(=O)CCCCCC(=O)Nc3ccccc3N)c2O[C@@H]1CN(C)S(=O)(=O)c1ccc(Cl)cc1	/	1	-3	103*
SMILES	Hedgehog inh	PD-1 reverse act	MITF inhib	NOMO-1 viab
C[C@@H]1CCCCO[C@H](CN(C)S(=O)(=O)c2ccc(F)cc2)[C@@H](C)CN([C@H](C)CO)C(=O)c2cc(NC(=O)Nc3ccc(C(F)(F)F)cc3)ccc2O1	20	-5	18	98*
C=C[C@@](C)(O)CCC1C(=C)CCC2[C@@](C)(CO)CCC[C@]12C (some centres not stated)	30	-1	2	37
O=c1oc(Cl)c(Cl)c2ccccc12	79*	/	46	119*
C[C@@H]1CN([C@H](C)CO)C(=O)Cc2cc(NS(C)(=O)=O)ccc2O[C@@H]1CN(C)Cc1ccc(C(F)(F)F)cc1	36	-7	-14	31
COC(=O)Nc1nc2ccc(-c3n[nH]c(=O)c4ccccc34)cc2[nH]1	-16	0	-8	108*
Cc1ccc(Nc2nc(Nc3ccc(C)cc3)nc(Sc3nnc(C)s3)n2)cc1	/	-3	20	20
C[C@H](CO)N1C[C@H](C)[C@@H](CN(C)S(=O)(=O)c2cccs2)Oc2ccc(NC(=O)Nc3ccc(C(F)(F)F)cc3)cc2C1=O	6	-1	23	92*
C[C@@H]1CN([C@@H](C)CO)C(=O)c2cccc(NC(=O)Nc3ccc(F)cc3)c2O[C@@H]1CN(C)Cc1ccc(Cl)c(Cl)c1	40	-5	-11	93*
COc1ccc(S(=O)(=O)Nc2ccc3c(c2)C(=O)N([C@H](C)CO)C[C@@H](C)[C@@H](CN(C)Cc2ccc(C(=O)Nc4ccccc4N)cc2)O3)cc1	/	0	21	108*
COc1ccc(CN(C)C[C@H]2Oc3ccc(NS(=O)(=O)c4ccc(OC)cc4)cc3CC(=O)N([C@H](C)CO)C[C@H]2C)cc1	-12	/	8	16
CCCCc1c(-c2ccc(O)cc2)[nH]c2nccnc12	-15	-3	22	83*
O=C1CCCC(Cn2cncn2)C1 (configuration not stated)	-23	0	10	5
COc1ccc(S(=O)(=O)N(C)CC(=O)Nc2ccccc2Br)cc1C	/	1	21	6
CCOc1ccc(S(=O)(=O)NCc2ccccc2)cc1-c1nc2c(C(C)(C)C)nn(C)c2c(=O)[nH]1	79*	-2	76	127*
COc1ccc(NC(=O)Nc2cccc3c2O[C@@H](CN(C)Cc2ccc(Oc4ccccc4)cc2)[C@@H](C)CN([C@H](C)CO)C3=O)cc1	18	-4	-1	117*
COc1ccc(CN(C)C[C@H]2Oc3ccc(NC(=O)Nc4cccc5ccccc45)cc3C(=O)N([C@H](C)CO)C[C@H]2C)cc1	5	/	-7	-4
Cc1ccc(S(=O)(=O)Nc2ccc3c(c2)C(=O)N([C@H](C)CO)C[C@H](C)[C@H](CN(C)C(=O)Nc2ccc(C(F)(F)F)cc2)OCCCC[C@@H](C)O3)cc1	38	-5	22	114*

Screening data deposited in PubChem BioAssay by Broad Institute.
